Laboratory results reported in PubChem BioAssay (NCATS).
Activity calls are given as the source filed them. Calls follow the shape of the dose curve; as a rule, active = well fitted inhibition curve with a large enough effect; inconclusive = small, poorly fitted or top-dose-only effect; inactive = flat fitted curve, though single readings scatter.

Target: Flap endonuclease 1 (Homo sapiens) (UniProt P39748)
Assay: qHTS Validation Assay for the Inhibitors of Human Flap endonuclease 1 (FEN1) (AID 488816)
Conditions: FEN1 nuclease activity, fluorogenic DNA substrate; series mostly up to 57.1 µM
Excerpt: The major human flap endonuclease FEN1 is an efficient structure-specific enzyme that recognizes and cleaves a 5'-unannealed DNA flap. It belongs to the RAD2 family nucleases, which are involved in DNA metabolism and are highly conserved in prokaryotes and eukaryotes. FEN1 is a key enzyme in DNA replication, repair and maintenance of genomic stability. 5'-flap removal by FEN1 is critical for Okazaki fragment processing during lagging strand DNA synthesis, long-patch base excision repair (LP BER), and regulating or facilitating recombination events. […] Deletion of the yeast FEN1 gene, i.e. rad27, results in an increased frequency of short DNA (3-32 bp) repeats, micro- and mini-satellite formation, trinucleotide repeat expansion, spontaneous recombination events, and a severe growth defect in association with cell cycle arrest in late S/G2 phase. […] Cells from fen1-/- blastocysts show increased apoptotic cell death after ionizing radiation treatment, and chicken cells lacking the fen1 gene are hypersensitive to DNA alkylating agents, e.g. methylmethane sulfonate (MMS) and N-methyl-N'-nitro-N-nitrosoguanidine (MNNG), as well as hydrogen peroxide.
FEN1 is found to be increased in many human cancers, including lung, brain cancer, gastric cancer, prostate cancer, pancreatic cancer and breast cancer. […] In particular, elevation of FEN1 in hormone refractory human prostate cancer cells correlates with resistant to various anticancer agents including ionizing radiation, doxorubicin, paclitaxel and vinblastine.
Three uL of reagents (buffer in column 3 and 4 as negative control and 10 nM FEN1 in columns 1, 2, and 5-48) were dispensed into 1,536-well black solid-bottomed plate. Compounds (23 nL) were transferred via Kalypsys pin tool equipped with 1536-pin array (10 nL slotted pins, V&P Scientific, San Diego, CA). The plates were then incubated for 15 min at room temperature, and 1 uL substrate (50 nM final concentration) were added to start the reaction read twice at 0 min read and 15 min on ViewLux reader. Throughout the screen, reagent bottle and all liquid lines were chilled and made light-tight to minimize reagent degradation. All screening operations were performed on a fully integrated robotic system (Kalypsys, San Diego, CA) containing one RX-130 and two RX-90 anthropomorphic robotic arms (Staubli, Duncan, SC). Library plates were screened starting from the lowest and proceeding to the highest concentration, and a "double-dipping" step of the highest concentration was required to access higher concentrations of compounds. Vehicle-only plates, with DMSO being pin-transferred to the entire column 5-48 compound area, were inserted uniformly at the beginning and the end of each library in order to monitor for and record any shifts in the background, which can be affected by reagent dispensers or loss in enzyme activity overtime. Screening data was corrected, normalized, and concentration-effect relationships were derived by using publicly-available curve fitting algorithms developed in-house (http://ncgc.nih.gov/pub/openhts). A four parameter Hill equation was fitted to the concentration-response data by minimizing the residual error between the modeled and observed responses.

Sequence of Flap endonuclease 1 (Homo sapiens) (P39748 whole entry, looked up): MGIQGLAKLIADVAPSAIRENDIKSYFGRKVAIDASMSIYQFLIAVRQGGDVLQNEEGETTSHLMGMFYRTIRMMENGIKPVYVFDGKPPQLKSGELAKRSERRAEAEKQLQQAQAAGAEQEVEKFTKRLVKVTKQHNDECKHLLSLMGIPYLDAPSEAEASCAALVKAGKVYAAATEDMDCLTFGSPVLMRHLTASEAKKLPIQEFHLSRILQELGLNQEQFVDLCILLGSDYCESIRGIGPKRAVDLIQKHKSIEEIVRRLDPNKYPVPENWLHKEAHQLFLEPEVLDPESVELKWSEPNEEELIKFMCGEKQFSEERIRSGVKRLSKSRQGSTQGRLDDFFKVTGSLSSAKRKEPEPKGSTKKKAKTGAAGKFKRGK

Row | Compound | outcome
1 | CCN(CC)CCNC(=O)c1ccc(NS(C)(=O)=O)cc1 | inactive
2 | COc1ccccc1N1CCN(CCN2C(=O)CC3(CCCC3)CC2=O)CC1 | inactive
3 | N[C@@H](Cn1ccc(=O)c(O)c1)C(=O)O | inactive
4 | Brc1ccc([C@H]2CN3CCSC3=N2)cc1 | inactive
5 | Nc1ncnc2n[nH]c(Nc3ccc(F)cc3)c12 | inactive
6 | O=C1NC(c2cccc([N+](=O)[O-])c2)=CCN1c1ccccc1O | inactive
7 | CC(C)N(CCC(=O)c1ccc2ccccc2c1)Cc1ccccc1 | inactive
8 | COc1cccc2c1[C@@H]1CN(CCCCn3c(=O)[nH]c4c(sc5ncc(-c6ccccc6)nc54)c3=O)C[C@@H]1CO2 | inactive
9 | O=[N+]([O-])c1ccc(-c2nc(-c3ccc(F)cc3)c(-c3ccncc3)[nH]2)cc1 | inactive
10 | COC(=O)C1=CO[C@@H](O)[C@@H]2C(CO)=CC[C@H]12 | inactive
11 | NC(N)=NCCCCN=C(N)N | inactive
12 | Cc1nn(-c2ccccc2)c(C)c1/C=N/N1CCN(Cc2ccccc2)CC1 | inactive
13 | Clc1ccc2c(c1)N=C(N1CCNCC1)c1ccccc1N2 | inactive
14 | O=C1NC(=O)/C(=C/c2ccc3c(c2)OC(F)(F)O3)S1 | inactive
15 | Cn1cnc2c(NCc3ccccc3)nc(NCCO)nc21 | inactive
16 | C[N+](C)(C)CCO | inactive
